Assay results reported in PubChem BioAssay AID1159580 (chemical genetic matrix, 2015).
Where “and” joins values, the source holds several entries; their conditions need not be identical. Equal values may be shown once. The whole screen tested about 5,500 compounds, of which about 2,000 (36%) were called active. Roughly 18% stayed inconclusive and do not appear here. Cut-off read from the data, not from the text of the source: active = normalized growth mostly below about 0.91 (no sharp cut-off); inconclusive = no clear call, values can overlap the other calls; inactive = mostly above about 0.92. This is one part of the list.

Assay: chemical genetic growth profiling, strain panel (AID 1159580);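 note: tested at 20 µM; growth read once vehicle control cultures reached saturation at 30 °C; 1 = growth at the plate median or of vehicle wells; lower values mean less growth of the strain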
Details: growth OD

Measured: normalized growth

CCC1C(=O)OCC1Cc1cncn1C (stereo unspecified)
inactive: S. cerevisiae deletion strains, locus YJR075W, strain HOC1, active compounds read low 1.01 and 0.997 and 1.02 | S. cerevisiae deletion strains, locus YKL009W, strain mrt4, active compounds read low 0.99 and 0.991 | S. cerevisiae deletion strains, locus YKL068W, active compounds read low 1 and 0.995 | S. cerevisiae deletion strains, locus YKL085W, strain MDH1 (second series), active compounds read low 1.01 and 1.04 | S. cerevisiae deletion strains, locus YKL085W, strain MDH1, active compounds read low 1.01 and 1.04 | S. cerevisiae deletion strains, locus YKL160W, strain elf1, active compounds read low 1.03 and 1.01 | S. cerevisiae deletion strains, locus YKL190W, strain CNB1, active compounds read low 1.02 and 1.01 | S. cerevisiae deletion strains, locus YKR001C, strain vps1, active compounds read low 1.01 | S. cerevisiae deletion strains, locus YKR026C, strain gcn3, active compounds read low 1.02 and 0.993 | S. cerevisiae deletion strains, locus YKR091W, strain srl3, active compounds read low 1.02 | S. cerevisiae deletion strains, locus YLL001W, strain dnm1, active compounds read low 1.02 | S. cerevisiae deletion strains, locus YLL026W, active compounds read low 1.01 and 1.02 | S. cerevisiae deletion strains, locus YLL041C, strain sdh2, active compounds read low 1.01 and 1.02 | S. cerevisiae deletion strains, locus YLR027C, strain aat2, active compounds read low 1.02 and 1.01 | S. cerevisiae deletion strains, locus YLR039C, strain RIC1, active compounds read low 1.02 and 1.07 | S. cerevisiae deletion strains, locus YLR058C, strain SHM2, active compounds read low 1.01 | S. cerevisiae deletion strains, locus YLR102C, strain apc9, active compounds read low 1.01 and 0.998 | S. cerevisiae deletion strains, locus YLR113W, strain HOG1, active compounds read low 0.972 | S. cerevisiae deletion strains, locus YLR221C, strain rsa3, active compounds read low 1.02 and 1.01 | S. cerevisiae deletion strains, locus YLR258W, strain gsy2, active compounds read low 1.02 and 1.01 | S. cerevisiae deletion strains, locus YLR262C, strain YPT6 (second series), active compounds read low 1.04 and 1.05 | S. cerevisiae deletion strains, locus YLR262C, strain YPT6, active compounds read low 1.04 and 1.1 | S. cerevisiae deletion strains, locus YLR268W, strain sec22, active compounds read low 1.06 and 0.999 | S. cerevisiae deletion strains, locus YLR320W, strain mms22, active compounds read low 1.03 and 1.02 | S. cerevisiae deletion strains, locus YLR330W, strain CHS5, active compounds read low 1.01 | S. cerevisiae deletion strains, locus YLR342W, strain FKS1 (second series), active compounds read low 0.996 and 1 | S. cerevisiae deletion strains, locus YLR342W, strain FKS1, active compounds read low 1.02 | S. cerevisiae deletion strains, locus YLR357W, strain rsc2, active compounds read low 0.988 and 0.997 | S. cerevisiae deletion strains, locus YLR370C, strain arc18, active compounds read low 1.01 and 1.02 | S. cerevisiae deletion strains, locus YLR371W, strain rom2, active compounds read low 1.01 and 0.995 | S. cerevisiae deletion strains, locus YLR384C, strain iki3, active compounds read low 1.02 and 1.03 | S. cerevisiae deletion strains, locus YLR418C, strain cdc73, active compounds read low 1.02 | S. cerevisiae deletion strains, locus YML016C, strain PPZ1, active compounds read low 1.01 | S. cerevisiae deletion strains, locus YML032C, strain rad52, active compounds read low 1.03 and 0.985 | S. cerevisiae deletion strains, locus YML120C, strain ndi1, active compounds read low 1.02 and 1.03 | S. cerevisiae deletion strains, locus YML124C, strain tub3, active compounds read low 1.01 and 0.994 | S. cerevisiae deletion strains, locus YMR058W, strain fet3, active compounds read low 1.01 and 1.02 | S. cerevisiae deletion strains, locus YMR078C, strain ctf18, active compounds read low 1.02 and 0.99 | S. cerevisiae deletion strains, locus YMR125W, strain sto1, active compounds read low 1.02 | S. cerevisiae deletion strains, locus YMR129W, active compounds read low 1.01 and 1.02 | S. cerevisiae deletion strains, locus YMR205C, strain PFK2, active compounds read low 1.04 and 1.02 | S. cerevisiae deletion strains, locus YMR223W, strain ubp8, active compounds read low 0.991 and 1 | S. cerevisiae deletion strains, locus YMR231W, strain pep5, active compounds read low 1.02 and 1.01 | S. cerevisiae deletion strains, locus YMR263W, strain SAP30, active compounds read low 1.01 and 0.995 and 1.02 | S. cerevisiae deletion strains, locus YMR307W, strain GAS1, active compounds read low 0.989 and 1.01 and 0.99 | S. cerevisiae deletion strains, locus YNL067W, strain RPL9B, active compounds read low 1.01 | S. cerevisiae deletion strains, locus YNL071W, strain lat1, active compounds read low 1.01 and 1.02 | S. cerevisiae deletion strains, locus YNL128W, strain TEP1, active compounds read low 1.01 | S. cerevisiae deletion strains, locus YNL153C, strain GIM3, active compounds read low 1.02 and 0.971 | S. cerevisiae deletion strains, locus YNL175C, strain NOP13, active compounds read low 1.01 and 0.972 | S. cerevisiae deletion strains, locus YNL183C, strain NPR1, active compounds read low 0.95 | S. cerevisiae deletion strains, locus YNL197C, strain WHI3, active compounds read low 1.01 and 0.989 | S. cerevisiae deletion strains, locus YNL209W, strain ssb2, active compounds read low 1.02 | S. cerevisiae deletion strains, locus YNL224C, strain SQS1, active compounds read low 1 and 0.989 | S. cerevisiae deletion strains, locus YNL233W, strain BNI4, active compounds read low 1.01 and 1.02 | S. cerevisiae deletion strains, locus YNL248C, strain rpa49, active compounds read low 1 and 1.01 | S. cerevisiae deletion strains, locus YNL250W, strain rad50, active compounds read low 1.01 and 0.986 | S. cerevisiae deletion strains, locus YNL271C, strain bni1, active compounds read low 1.01 | S. cerevisiae deletion strains, locus YNL298W, strain CLA4, active compounds read low 1.01 and 0.999 | S. cerevisiae deletion strains, locus YNL307C, strain MCK1, active compounds read low 1.02 and 1.01 | S. cerevisiae deletion strains, locus YNL322C, strain KRE1 (second series), active compounds read low 1.02 | S. cerevisiae deletion strains, locus YNL322C, strain KRE1, active compounds read low 1.01 | S. cerevisiae deletion strains, locus YNR049C, strain mso1, active compounds read low 1.02 and 1.01 | S. cerevisiae deletion strains, locus YNR052C, strain pop2, active compounds read low 1.01 and 0.997 | S. cerevisiae deletion strains, locus YOL006C, strain TOP1, active compounds read low 1.1 and 1.08 | S. cerevisiae deletion strains, locus YOL012C, strain htz1 0.844 and 0.846 | S. cerevisiae deletion strains, locus YOL147C, strain pex11, active compounds read low 1.02 and 0.99 | S. cerevisiae deletion strains, locus YOR001W, strain rrp6, active compounds read low 0.998 and 1.02 | S. cerevisiae deletion strains, locus YOR061W, strain CKA2, active compounds read low 1.01 and 1.02 | S. cerevisiae deletion strains, locus YOR069W, strain VPS5, active compounds read low 1.01 | S. cerevisiae deletion strains, locus YOR070C, strain gyp1, active compounds read low 1.02 | S. cerevisiae deletion strains, locus YOR080W, strain dia2, active compounds read low 1.02 | S. cerevisiae deletion strains, locus YOR083W, strain WHI5 (second series), active compounds read low 0.992 and 1 | S. cerevisiae deletion strains, locus YOR083W, strain WHI5, active compounds read low 1.02 | S. cerevisiae deletion strains, locus YOR106W, strain vam3, active compounds read low 1.02 | S. cerevisiae deletion strains, locus YOR136W, strain idh2, active compounds read low 1.02 and 1 | S. cerevisiae deletion strains, locus YOR144C, strain elg1, active compounds read low 1.02 and 0.993 | S. cerevisiae deletion strains, locus YOR184W, strain ser1, active compounds read low 1.04 and 1.01 | S. cerevisiae deletion strains, locus YOR231W, strain MKK1, active compounds read low 0.976 | S. cerevisiae deletion strains, locus YOR265W, strain rbl2, active compounds read low 1.02 and 1.01 | S. cerevisiae deletion strains, locus YOR270C, strain vph1, active compounds read low 1.02 and 1.07 | S. cerevisiae deletion strains, locus YOR290C, strain snf2, active compounds read low 1.03 and 0.969 | S. cerevisiae deletion strains, locus YOR316C, strain cot1, active compounds read low 1.02 and 0.999 | S. cerevisiae deletion strains, locus YPL051W, strain arl3, active compounds read low 1.02 and 1.01 | S. cerevisiae deletion strains, locus YPL055C, strain LGE1, active compounds read low 1.06 and 1 | S. cerevisiae deletion strains, locus YPL078C, strain atp4, active compounds read low 1.02 and 1.01 | S. cerevisiae deletion strains, locus YPL106C, strain sse1, active compounds read low 1.02 | S. cerevisiae deletion strains, locus YPL240C, strain hsp82, active compounds read low 1.03 and 1.02 | S. cerevisiae deletion strains, locus YPL241C, strain CIN2, active compounds read low 1.01 | S. cerevisiae deletion strains, locus YPL256C, strain CLN2, active compounds read low 0.979 | S. cerevisiae deletion strains, locus YPR119W, strain clb2, active compounds read low 1.01 and 0.99 | S. cerevisiae deletion strains, locus YPR141C, strain kar3, active compounds read low 1.01 and 1 | S. cerevisiae deletion strains, locus YPR163C, strain tif3, active compounds read low 1.03 and 0.994 | S. cerevisiae deletion strains, locus YPR167C, strain met16, active compounds read low 1.02 and 0.995 | S. cerevisiae deletion strains, strain wtn01, active compounds read low 1.03 and 0.997 | S. cerevisiae strains, strain wild type, active compounds read low 1.01
